Only some compounds are listed: those with a hit (about 3.8% of all), similar ones and a draw of the others.
S2 tox – viability counter-screen for ATXN expression inhibitors | Potency, µM (top dose mostly 56.7 µM), most hits filed as cytotoxic | hit rate 0.49% among 400,000 | AID 651635 | S2 cells (HEK-293 line with an ATXN2-luciferase reporter) viability, CellTiter-Fluor protease fluorescence, 24 h; further: nearly all actives have a fitted effect of over 40% in size
ATXN2 expr inh – reduces ATXN2 reporter expression in HEK-293 cells. HEK-293 ATXN2-luciferase reporter, luminescence, 24 h. Potency, µM (top dose mostly 57 µM), usual class: inhibitors. hit rate 0.72% among 360,000. AID 1745845; further: nearly all actives have a fitted effect of over 55% in size
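qHTS (up to 57 uM final) was run with 24 h compound exposure of reporter cells at 37 °C. Each well was multiplexed: SteadyGlo luminescence measured ATXN2-luciferase expression after a fluorogenic Gly-Phe-AFC viability readout (25 uM final).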
TGFb inhibitor – inhibitors of TGF-b signaling. HepG2 CAGA-GFP TGF-b/SMAD3 reporter, GFP fluorescence, 18 h; TGF-beta stimulated, 500 pg/mL final. Potency, µM (top dose mostly 46.1 µM), hits mostly inhibitors. hit rate 1.2% among 410,000; further: nearly all actives have a fitted effect of over 65% in size
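Inhibition of TGF-beta-driven CAGA-GFP reporter expression in HEPG2 cells is measured by cellular GFP fluorescence after 18 h stimulation with 500 pg/mL recombinant TGF-beta in 1% FBS medium at 37 degrees C.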
HT1080-NT tox – kills 2HG-producing HT-1080-NT fibrosarcoma cells | AID 686970 | HT-1080-NT fibrosarcoma viability, CellTiter-Glo ATP luminescence, 48 h | hit rate 1.6% among 360,000 | Potency, µM (highest dose often 46.1 µM), most hits filed as cytotoxic;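 further: NT is the 2HG producing partner of a matched IDH1 knockdown line; nearly all actives have a fitted effect of over 55% in size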
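A 48-hour cytotoxicity screen used HT-1080-NT cells plated 2 hours before compound delivery. ATP-based CellTiter-Glo luminescence measured viability, normalized to DMSO and no-cell controls.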
HepG2 viability – kills HepG2 cells in TGF-b inhibitor counter-screen | HepG2 CAGA-GFP viability, ATP luminescence, 18 h | Potency, µM (top dose mostly 46.1 µM), most hits filed as cytotoxic | AID 588856 | hit rate 0.76% among 410,000
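HepG2 CAGA-GFP cells (1000/well, DMEM with 1% FBS) received compound, then TGF-beta at 500 pg/mL final, and were incubated 18 hours at 37 degrees C. Viability was read by CellTiter-Glo luminescence. Media-only wells were set as complete cell-killing and DMSO as no toxicity.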
HT1080 IDH1KD tx – toxicity to HT-1080 IDH1 knockdown cells (counter line); HT-1080 IDH1 knockdown viability, ATP luminescence, 48 h; Potency, µM (series often up to 46.1 µM), most hits filed as cytotoxic; hit rate 2% among 360,000; AID 686971
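Using the IDH1-knockdown HT-1080 line run in the same batch and compound series as the NT line, viability after 48 h at 37 °C was determined by CellTiter-Glo luminescence and expressed as % activity.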
Numbers stand for hits; i = inactive; ? = inconclusive; nt = no result given; [ ] = another dose, or the depositor's remark. The call rests on the fitted dose curve; in most records, active means well fitted curve in the direction sought with a large enough effect; inconclusive means small, poorly fitted or top-dose-only effect, or another doubt; inactive means no such curve, though single readings can be large; an effect the other way counts as inactive or inconclusive.

SMILES | S2 tox | ATXN2 expr inh | TGFb inhibitor | HT1080-NT tox | HepG2 viability | HT1080 IDH1KD tx
CN(C)c1ccc(C(=O)N/N=C/c2cc(Br)cc(Br)c2O)cc1 | i | 3.5µM | ? | ? | i | ?
COc1ccccc1-c1nnc2sc(-c3cc4ccccc4o3)nn12 | ? | i | i | ? | i | 1.5µM
O=C(NC1CCCCC1)c1cccc2c(-c3ccc(F)c(F)c3)coc12 | i | i | i | i | i | i
COc1ccc(C(=O)N2CCN(c3nc4c(OC)cccc4s3)CC2)cc1OC | nt | nt | i | nt | i | nt
CC(=O)n1cc(CO)c2ccccc21 | i | i | i | i | i | i
O=C(NC(c1ccccc1)c1cnccn1)C1CCN(CCOc2ccc(Cl)cc2Cl)CC1 (stereo not drawn) | 13µM | ? | ? | 16µM | i | ?
Cc1ccc(CNC(=O)CCCCCn2c(=O)c3sccc3n(CC(=O)Nc3ccc(C)c(F)c3)c2=O)cc1 | i | i | ? | nt | i | nt
Cc1ccc(-n2[nH]c(C)c(C=Nc3ccc4[nH]c(=O)[nH]c4c3)c2=O)cc1C | i | i | i | 23.1µM | i | 23.1µM
Fc1cccc(NC(=S)NCc2ccc(Cl)cc2)c1 | i | i | i | i | i | i
COc1ccc(Nc2nnc(-c3ccc(C)c(S(N)(=O)=O)c3)c3ccccc23)cc1 | i | i | ? | nt | i | nt
O=C(Nc1cc(S(=O)(=O)N2CCCCC2)ccc1Cl)c1ccncc1 | ? | nt | i | i | i | i
Cc1cccc(C(=O)Nc2cccc(C(=O)N/N=C/c3ccc4c(c3)OCO4)c2)c1 | ? | i | i | 18µM | i | ?
Cc1ccsc1/C=C/c1ccc2ccccc2n1 | i | i | i | i | i | i
COc1ccc(CCNc2oc(/C=C/c3ccc(OC)c(OC)c3)nc2C#N)cc1 | nt | nt | i | nt | i | nt
COc1ccc(Cc2nnc(N/N=C/c3ccc(O)cc3)[nH]c2=O)cc1OC | ? | 1.6µM | ? | ? | i | ?
CCOC(=O)c1c(C)c(C(=O)Nc2ccc(N(C)C)cc2)c(C)n1CC | i | i | i | 8.91µM | i | 7.08µM
CSc1nc2ccc(NC(=O)C3=NNC(=O)CC3)cc2s1 | ? | nt | i | i | i | i
CC(/C=C/c1ccccc1)=N\Nc1nc(C)cc(C)n1 | ? | i | ? | i | i | i
CCOC(=O)Cc1ccc(NC(=O)n2ncc3cc(Cl)ccc32)cc1 | i | 20µM | i | nt | i | nt
COc1ccc2c(c1)CC(N1CCN(C)CC1)c1cc(OC)ccc1S2 (stereo not drawn) | ? | 28µM | ? | ? | 16µM | 21µM
CCOC(=O)C1CCN(C(=O)COC(=O)c2ccc([N+](=O)[O-])o2)CC1 | i | i | 17.8µM | i | 12.6µM | i
CC(=O)Oc1ccc(C(=O)Nc2ccccc2NC(=O)c2ccc(OC(C)=O)cc2)cc1 | ? | nt | i | i | i | i
CC1CCN(Cc2c(C(=O)N/N=C/c3cc(Cl)ccc3O)nnn2-c2nonc2N)CC1 | i | 2.24µM | ? | ? | i | 4.11µM
COc1ccc(C2CC(c3ccccc3Br)=NN2c2ccc(S(N)(=O)=O)cc2)cc1 (stereo not drawn) | i | ? | ? | ? | 13µM | ?
CC(C)c1cc(C(C)C)c(S(=O)(=O)N2c3ccccc3[C@@]3(Br)C[C@H]4C(=O)N[C@@H](Cc5ccccc5)C(=O)N4[C@@H]23)c(C(C)C)c1 | i | i | 8.9µM | i | i | i
SMILES | S2 tox | ATXN2 expr inh | TGFb inhibitor | HT1080-NT tox | HepG2 viability | HT1080 IDH1KD tx
COc1ccc(OC)c(C2CC(=O)c3c([nH]c(C(=O)OC4CCC(C)CC4)c3C)C2)c1 (stereo not drawn) | ? | i | i | nt | i | nt
COC(=O)c1cn([C@@H]2C[C@@H](C(=O)Nc3cccc(SC)c3)N(C3CCCC3)C2)nn1 | i | nt | nt | nt | nt | nt
Cc1ccc(C)c(C2NC(=O)c3ccccc3N2)c1 (stereo not drawn) | i | nt | i | ? | i | 2.3µM
C=C1C=C(C(F)F)n2ncc(C(=O)N3CCN(c4ccccn4)CC3)c2N1 | nt | nt | i | nt | i | nt
COc1ccc(CN2CCN(C(=O)c3ccc(S(=O)(=O)N4CCCCCC4)cc3)CC2)cc1 | i | i | i | 16µM | i | i
CN(C)c1ccc(N/C=C/C(=O)C(C)(C)C)cc1 | i | i | ? | i | i | ?
CCC(C)Sc1ccc(-c2nc3ccc(C)cn3c2NC2CCCCC2)cc1 (stereo not drawn) | ? | i | i | nt | i | nt
COc1ccc(CNC(=S)Nc2ccc(OC)cc2)cc1 | i | i | i | i | i | i
Cc1ccccc1-c1cccc([C@@H]2C[C@H]3[C@H](CON3C)CN2Cc2ccccc2)c1 | i | i | 14.1µM | i | i | ?
O=C(/C=C/c1ccc(-c2ccccc2[N+](=O)[O-])o1)c1ccc(F)cc1 | ? | ? | ? | 16µM | 11µM | i[9.24 µM]
C[C@@H](c1ccccc1)N1C[C@@H](COCc2ccccc2)Oc2cc(N3CC[C@@H](N(C)C)C3)ccc2S1(=O)=O | 20µM | 28µM | nt | 18µM | nt | 23µM

Bioassay records (PubChem BioAssay)
